Test results published in PubChem BioAssay (NCATS).
Records with an inconclusive call do not appear. The source made the active and inactive calls. Unless noted, calls follow the shape of the full dose curve. Residues, ends and D or L forms follow the SMILES beside them.

How the values were obtained:
[1] = qHTS for Inhibitors of the Functional Ribonucleoprotein Complex (vRNP) of Lassa (LASV) Arenavirus: LASV Primary Screen - GLuc reporter signal (AID 1347082; calls by dose curve; tested in HEK293 reporter line; also: nearly all actives have a fitted effect of over 60% in size); conditions: LASV minigenome vRNP, Gaussia luciferase reporter; series mostly up to 57.5 µM
[2] = qHTS for Inhibitors of the Functional Ribonucleoprotein Complex (vRNP) of Lassa (LASV) Arenavirus: Viability assay - alamar blue signal for LASV Primary Screen (AID 1347083; calls by dose curve; tested in HEK293 reporter line; also: nearly all actives have a fitted effect of over 80% in size); conditions: cell viability, alamar blue fluorescence (LASV minigenome counter-screen); series mostly up to 57.5 µM
[3] = qHTS for Inhibitors of the Functional Ribonucleoprotein Complex (vRNP) of Lymphocytic Choriomeningitis Arenaviruses (LCMV): Viability assay - alamar blue signal for LCMV Primary Screen (AID 1347085; calls by dose curve; tested in HEK293 reporter line; also: nearly all actives have a fitted effect of over 80% in size); conditions: alamar blue viability counter-screen, LCMV vRNP screen cells; series mostly up to 57.5 µM
[4] = molecular target: Nucleoprotein (Lymphocytic choriomeningitis virus (strain Armstrong)) (UniProt P09992); assay: qHTS for Inhibitors of the Functional Ribonucleoprotein Complex (vRNP) of Lymphocytic Choriomeningitis Arenaviruses (LCMV): LCMV Primary Screen - GLuc reporter signal (AID 1347086); conditions: LCMV minigenome vRNP cell assay, Gaussia luciferase reporter; series mostly up to 57.5 µM; also: nearly all actives have a fitted effect of over 70% in size
% is scaled to controls: 0 for no effect and ±100 for the full control effect.

Sequence of Nucleoprotein (Lymphocytic choriomeningitis virus (strain Armstrong)) (P09992 whole entry, looked up): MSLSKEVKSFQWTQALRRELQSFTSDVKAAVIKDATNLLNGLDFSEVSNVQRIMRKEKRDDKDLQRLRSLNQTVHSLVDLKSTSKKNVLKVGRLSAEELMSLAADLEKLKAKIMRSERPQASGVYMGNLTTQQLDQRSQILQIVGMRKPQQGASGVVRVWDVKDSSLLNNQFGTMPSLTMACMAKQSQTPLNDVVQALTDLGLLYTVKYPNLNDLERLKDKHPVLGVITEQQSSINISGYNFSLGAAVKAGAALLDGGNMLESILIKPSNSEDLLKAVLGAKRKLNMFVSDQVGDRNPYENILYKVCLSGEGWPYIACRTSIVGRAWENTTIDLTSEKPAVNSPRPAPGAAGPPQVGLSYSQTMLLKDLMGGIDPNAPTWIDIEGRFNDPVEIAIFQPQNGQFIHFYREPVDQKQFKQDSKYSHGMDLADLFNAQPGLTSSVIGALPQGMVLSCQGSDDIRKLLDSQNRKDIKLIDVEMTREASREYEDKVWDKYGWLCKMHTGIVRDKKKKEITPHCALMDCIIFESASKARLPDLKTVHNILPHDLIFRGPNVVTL

O=C(O)CCCCC1CCSS1 (centres undefined)
inactive: Potency [1] | Potency [2] | Potency [3] | Potency [4]

C[C@@H]1O[C@@H](OC[C@H]2O[C@@H](Oc3c(-c4ccc(O)c(O)c4)oc4cc(O)cc(O)c4c3=O)[C@H](O)[C@@H](O)[C@@H]2O)[C@H](O)[C@H](O)[C@H]1O
inactive: Potency [1] | Potency [2] | Potency [3] | Potency [4]

COP(=O)(OC)OC(c1ccc(Cl)cc1)P(=O)(OC)OC (centres undefined)
inactive: Potency [1] | Potency [2] | Potency [3] | Potency [4]

CC(C)[C@H](N)C(=O)OCCOCn1cnc2c(=O)[nH]c(N)nc21
inactive: Potency [1] | Potency [2] | Potency [3] | Potency [4]

CCc1cc(C(N)=S)ccn1
inactive: Potency [1] | Potency [2] | Potency [3] | Potency [4]

NCC(=O)CCC(=O)O
inactive: Potency [1] | Potency [2] | Potency [3] | Potency [4]

NC(N)=Nc1nc(CSCC/C(N)=N/S(N)(=O)=O)cs1
inactive: Potency [1] | Potency [2] | Potency [3] | Potency [4]

CCCC(=O)OCOC(=O)C1=C(C)NC(C)=C(C(=O)OC)C1c1cccc(Cl)c1Cl (centres undefined)
inactive: Potency [1] | Potency [2] | Potency [3] | Potency [4]

O=C(c1ccccc1)C(O)c1ccccc1 (centres undefined)
inactive: Potency [1] | Potency [2] | Potency [3] | Potency [4]

COC(=O)C1=C(C)NC(C)=C(C(=O)OCC(C)=O)C1c1ccccc1[N+](=O)[O-] (centres undefined)
inactive: Potency [1] | Potency [2] | Potency [3] | Potency [4]

CC(=O)OC[C@H]1O[C@@H](OC(C)=O)[C@H](OC(C)=O)[C@@H]1OC(C)=O
inactive: Potency [1] | Potency [2] | Potency [3] | Potency [4]

OCc1cccnc1
inactive: Potency [1] | Potency [2] | Potency [3] | Potency [4]

NC[C@H]1O[C@H](O[C@H]2[C@H](O[C@@H]3O[C@H](CO)[C@@H](O)[C@H]3O)C(O)[C@H](N)C[C@@H]2N)[C@H](N)[C@@H](O)[C@@H]1O (some centres undefined)
inactive: activity change, negative = inhibition [1] -1.42% [at 11.5 µM] | activity change, negative = reduced viability [2] -0.396% [at 11.5 µM] | activity change, negative = lower viability [3] -0.301% [at 11.5 µM] | activity change, negative = inhibition [4] 40.8% [at 11.5 µM]

NC(=O)N[C@@H](CCC(=O)O)C(=O)O
inactive: Potency [1] | Potency [2] | Potency [3] | Potency [4]

CC(C)(C)NCC(O)COc1ccc(NC(=O)NC2CCCCC2)cc1 (centres undefined)
inactive: Potency [1] | Potency [2] | Potency [3] | Potency [4]

Cc1cc(O)c2c(O)c3c(O)cccc3cc2c1
inactive: Potency [1] | Potency [2] | Potency [3] | Potency [4]

CC(=O)CC(c1ccc([N+](=O)[O-])cc1)c1c(O)c2ccccc2oc1=O (centres undefined)
inactive: Potency [1] | Potency [2] | Potency [3] | Potency [4]

CCN(Cc1ccncc1)C(=O)C(CO)c1ccccc1 (centres undefined)
inactive: Potency [1] | Potency [2] | Potency [3] | Potency [4]

CNC(=O)c1c(I)c(NC(C)=O)c(I)c(C(=O)O)c1I
inactive: Potency [1] | Potency [2] | Potency [3] | Potency [4]

CCN(CC)C(=O)/C(C#N)=C/c1cc(O)c(O)c([N+](=O)[O-])c1
inactive: Potency [1] | Potency [2] | Potency [3] | Potency [4]

Cc1cc(C)nc(NS(=O)(=O)c2ccc(N)cc2)n1
inactive: Potency [1] | Potency [2] | Potency [3] | Potency [4]

CCN(CC)CCNC(=O)c1ccc(N)cc1
inactive: Potency [1] | Potency [2] | Potency [3] | Potency [4]

CCc1cccc(CC)c1NC(=O)CN(CC(=O)O)CC(=O)O
inactive: Potency [1] | Potency [2] | Potency [3] | Potency [4]

CCS(=O)(=O)c1ccc(OC)c(C(=O)OC)c1
inactive: Potency [1] | Potency [2] | Potency [3] | Potency [4]

COC(=O)[C@H](Cc1ccccc1)NC(=O)[C@@H](N)CC(=O)O (H-Asp-Phe-OMe)
inactive: Potency [1] | Potency [2] | Potency [3] | Potency [4]

NC/C=C/C(=O)O
inactive: Potency [1] | Potency [2] | Potency [3] | Potency [4]

Cc1onc(-c2ccccc2)c1C(=O)Cl
inactive: Potency [1] | Potency [2] | Potency [3] | Potency [4]

CNNCc1ccc(C(=O)NC(C)C)cc1
inactive: Potency [1] | Potency [2] | Potency [3] | Potency [4]

COC(=O)CCCCC(CCSS/C(CCO)=C(\C)N(C=O)Cc1cnc(C)nc1N)SC(C)=O (centres undefined)
inactive: Potency [1] | Potency [2] | Potency [3] | Potency [4]

COc1ccc(-c2cc(=O)c3c(O)cc(O[C@@H]4O[C@H](CO[C@@H]5O[C@@H](C)[C@H](O)[C@@H](O)[C@H]5O)[C@@H](O)[C@H](O)[C@H]4O)cc3o2)cc1O
inactive: Potency [1] | Potency [2] | Potency [3] | Potency [4]

CCC1(C)CC(=O)NC1=O (centres undefined)
inactive: Potency [1] | Potency [2] | Potency [3] | Potency [4]

CCn1cc(C(=O)O)c(=O)c2cnc(N3CCCC3)nc21
inactive: activity change, negative = inhibition [1] 2.17% [at 11.5 µM] | activity change, negative = reduced viability [2] 9.34% [at 11.5 µM] | activity change, negative = lower viability [3] 6.9% [at 11.5 µM] | activity change, negative = inhibition [4] 14.6% [at 11.5 µM]

COC(=O)[C@@H]1[C@H]2C[C@H]3c4[nH]c5ccccc5c4CCN3C[C@@H]2CC[C@@H]1O
inactive: Potency [1] | Potency [2] | Potency [3] | Potency [4]

CC1CCc2c(N3CCC(O)CC3)c(F)cc3c(=O)c(C(=O)O)cn1c23 (centres undefined)
inactive: Potency [1] | Potency [2] | Potency [3] | Potency [4]

O=C1CCCc2c(O)cccc21
inactive: Potency [1] | Potency [2] | Potency [3] | Potency [4]

CCCCCC[C@@H](CCC)C(=O)O
inactive: Potency [1] | Potency [2] | Potency [3] | Potency [4]
